Test systems include SR leukemia; RPMI-8226 leukemia; OVCAR-8 ovarian; OVCAR-5 ovarian; OVCAR-4 ovarian; IGROV1 ovarian; OVCAR-3 ovarian; HS 578T breast; NCI/ADR-RES ovarian; T-47D breast; BT-549 breast; MDA-MB-435 melanoma; SW-620 colon; MCF7 breast; HCT-116 colon; HCC-2998 colon; KM12 colon; SK-OV-3 ovarian.
Common to all, as to test: NCI-60 one-dose screen, 48 h (100 = growth as untreated, 0 = no growth, -100 = all killed)
What all share (conditions): 10 µM unless noted

Molecules are shown by their SMILES. Compounds without any hit were thinned out: in the full panel of roughly 83,000, 20% have a hit.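 In brief: 96-well plates, 48 h treatment, single concentration, percent growth endpoint.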 Unmarked numbers belong to inactive results. Active and inactive are the calls of the source. The calls were made as follows: active = growth percent below 10; inactive = the rest.

The record followed here is PubChem BioAssay (NCI).

Regarding `CN1CCN(CCOc2ccc(-c3cnc4c(-c5cccc(F)c5)cnn4c3)cc2)CC1`, the growth in the test with SR leukemia was -12.8% (active); in the test with RPMI-8226 leukemia, 31.7%; with OVCAR-8 ovarian it was 69.8%; with OVCAR-5 ovarian, 84.6%; in the test with OVCAR-4 ovarian, 65.5%; in the test with IGROV1 ovarian, 63.8%. Moreover, the growth is 56.1% with OVCAR-3 ovarian; 77.6% in the test with HS 578T breast; 72.8% in the test with NCI/ADR-RES ovarian; 56.9% in the test on T-47D breast; 92.8% in the test on BT-549 breast; -47.8% (active) with MDA-MB-435 melanoma. The growth was -28.7% (active) in the test on SW-620 colon; 37.4% in the test with MCF7 breast; 23.9% with HCT-116 colon; 63.2% with HCC-2998 colon; 11.4% in the test on KM12 colon.
For the molecule `N=C(N)c1ccc(-c2ccc(-c3cc(F)cc(F)c3)o2)nc1`, the growth in the test on SR leukemia is 7.21% (active); with RPMI-8226 leukemia, 60.5%; in the test on OVCAR-8 ovarian it was 97.5%; in the test on OVCAR-5 ovarian, 88.9%; in the test on OVCAR-4 ovarian it was 96.2%; in the test on IGROV1 ovarian, 88.6%. In addition, the growth in the test on OVCAR-3 ovarian was 95.6%; in the test on HS 578T breast, 87.8%; in the test on NCI/ADR-RES ovarian, 94.6%; in the test with T-47D breast, 86.3%; in the test on BT-549 breast, 97.4%; in the test on MDA-MB-435 melanoma, 90.9%. Further, the growth is 54.2% in the test with SW-620 colon; 66.9% with MCF7 breast; 64.2% in the test on HCT-116 colon; 96.5% in the test on HCC-2998 colon; 91.5% with KM12 colon.
Regarding `Cc1cc(Cl)c2c(N(C)C)cccc2n1`, the growth in the test on SR leukemia is 75%; in the test with RPMI-8226 leukemia, 104%; with OVCAR-8 ovarian, 94.5%; in the test on OVCAR-5 ovarian, 119%; in the test on OVCAR-4 ovarian, 108%; in the test with IGROV1 ovarian, 88.2%. Moreover, the growth is 100% with OVCAR-3 ovarian; 136% in the test with HS 578T breast; 106% in the test on NCI/ADR-RES ovarian; 94.7% with T-47D breast; 98.3% in the test on BT-549 breast; 106% with MDA-MB-435 melanoma. Also, the growth with SW-620 colon was 88.7%; with MCF7 breast, 79.3%; in the test with HCT-116 colon, 92.3%; in the test with HCC-2998 colon it was 97.1%; in the test on KM12 colon it was 109%.
For the molecule `N#CCCCCCn1c2ccccc2c2c3c(c4c5ccccc5n(CCCCCC#N)c4c21)C(=O)N(O)C3=O`, the growth in the test with SR leukemia is 42.9%; in the test with RPMI-8226 leukemia, 37.7%; in the test on OVCAR-8 ovarian, 69.4%; in the test on OVCAR-5 ovarian, 109%; with OVCAR-4 ovarian, 93.4%; with IGROV1 ovarian, 75.2%. Besides, the growth in the test with OVCAR-3 ovarian is 96.1%; in the test on HS 578T breast it was 92.7%; in the test on NCI/ADR-RES ovarian it was 85.9%; with T-47D breast, 75.7%; in the test on BT-549 breast, 75%; with MDA-MB-435 melanoma, 91.3%. Further, the growth with SW-620 colon is 106%; with MCF7 breast, 72.2%; in the test with HCT-116 colon, 71.3%; in the test on HCC-2998 colon, 80.8%; in the test on KM12 colon, 71.8%.
Consider `CN(C)CCCC1(c2ccc(F)cc2)OCc2cc(-c3ccc(C(F)(F)F)nc3)ccc21` (stereo not given), for which the growth was 11.9% with SR leukemia; 69.2% in the test with RPMI-8226 leukemia; 83.6% in the test on OVCAR-8 ovarian; 85.5% in the test on OVCAR-5 ovarian; 66.4% in the test on OVCAR-4 ovarian; 80.3% with SK-OV-3 ovarian. In addition, the growth with OVCAR-3 ovarian was 84.6%; in the test on HS 578T breast, 61.9%; in the test with NCI/ADR-RES ovarian, 84.1%; with T-47D breast, 66.5%; in the test with BT-549 breast, 94.7%; with MDA-MB-435 melanoma, 67.9%. The growth with SW-620 colon is 83.5%; in the test with MCF7 breast, 56.7%; with HCT-116 colon it was 58.4%; in the test with KM12 colon, 80.2%.
On to `O=C1/C(=C\c2ccco2)SC(=S)N1CCc1ccc(O)cc1`, for which the growth with SR leukemia is 95.7%; in the test on RPMI-8226 leukemia, 83.1%; with OVCAR-8 ovarian, 102%; in the test on OVCAR-5 ovarian, 103%; in the test on OVCAR-4 ovarian it was 90.3%; in the test on SK-OV-3 ovarian it was 100%. Also, the growth in the test on OVCAR-3 ovarian is 105%; in the test with HS 578T breast, 99.5%; in the test on NCI/ADR-RES ovarian it was 103%; in the test with T-47D breast, 67.6%; in the test with BT-549 breast, 87.2%; with MDA-MB-435 melanoma, 93.7%. The growth is 109% in the test with SW-620 colon, 114% in the test with MCF7 breast, 96.1% with HCT-116 colon and 85.5% in the test with KM12 colon.
As for `COc1cc(-c2nc(-c3ccccc3)c(-c3ccccc3)[nH]2)cc(OC)c1O`, the growth with SR leukemia was 4.48% (active); in the test on RPMI-8226 leukemia it was 0.561% (active); in the test on OVCAR-8 ovarian it was -0.964% (active); in the test on OVCAR-5 ovarian, 75.3%; with OVCAR-4 ovarian, -36.5% (active); with SK-OV-3 ovarian it was -0.937% (active). The growth in the test with OVCAR-3 ovarian is -80.9% (active); in the test with HS 578T breast, 9.67% (active); with T-47D breast, 6.06% (active); with BT-549 breast, 11.5%; with MDA-MB-435 melanoma, -23.2% (active); with SW-620 colon, -37.2% (active). In addition, the growth in the test on MCF7 breast is -85.8% (active); in the test with HCT-116 colon it was -2.7% (active); in the test with HCC-2998 colon, -55.2% (active); in the test with KM12 colon, -52.9% (active).
Turning to `COc1ccc(/C(=C\c2ccc3c(c2)OCO3)C(=O)Nc2nc3ccccc3s2)cc1OC`, the growth in the test on SR leukemia was 69.8%; with RPMI-8226 leukemia it was 78.2%; in the test on OVCAR-8 ovarian, 86.8%; in the test on OVCAR-5 ovarian, 93.7%; in the test with OVCAR-4 ovarian it was 92.2%; with IGROV1 ovarian, 101%. The growth with OVCAR-3 ovarian was 97%; in the test with HS 578T breast, 95%; in the test with NCI/ADR-RES ovarian, 98.1%; in the test on T-47D breast, 92.3%; in the test on BT-549 breast, 88.7%; in the test on MDA-MB-435 melanoma, 95.7%. The growth with SW-620 colon was 102%; with MCF7 breast, 89.5%; in the test with HCT-116 colon, 73.6%; with HCC-2998 colon it was 102%; in the test on KM12 colon, 85.4%.
On to `C=C1CC[C@@H](C(=O)OC)Cc2nc(C)ccc21`, for which the growth was 95.7% with SR leukemia; 100% with RPMI-8226 leukemia; 102% in the test with OVCAR-8 ovarian; 98.4% in the test on OVCAR-5 ovarian; 103% in the test with OVCAR-4 ovarian; 107% with IGROV1 ovarian. Further, the growth in the test on OVCAR-3 ovarian was 119%; in the test on HS 578T breast, 107%; with NCI/ADR-RES ovarian, 98.5%; in the test on T-47D breast, 99%; in the test with BT-549 breast, 122%; with MDA-MB-435 melanoma, 103%. The growth in the test on SW-620 colon is 102%; with MCF7 breast, 98%; in the test on HCT-116 colon it was 110%; in the test with HCC-2998 colon, 101%; in the test on KM12 colon it was 108%.
